Some of the results follow. Unmarked numbers belong to inactive results. The rule behind the calls is not given here.
Assay: compounds displacing fluorescent intercalator from DNA, dose response, counter-screen for HCV NS3 helicase inhibitor project, biochemical, fluorescence (AID 2172)
Settings: fluorescent intercalator displacement from DNA

SMILES | IC50 [µM]
CC(Oc1ccccc1)C(=O)Nc1oc(-c2ccco2)c(-c2ccco2)c1C#N (centres undefined) | > 79.4
Cc1ccc(/C=C/C(=O)Nc2ccc([N+](=O)[O-])c(NC(=O)/C=C/c3ccc(C)o3)c2)o1 | > 79.4
Cc1cc(N2C(=O)C(O)=C(C(=O)c3ccc(C)o3)C2c2ccc(OCc3ccccc3)cc2)no1 (centres undefined) | > 79.4
Cc1cc(O)c(C(=O)/C=C/c2c(F)c(F)c(F)c(F)c2F)c(=O)o1 | > 79.4

— PubChem BioAssay AID2172 (The Scripps Research Institute Molecular Screening Center, 2009)
